26 compounds from PubChem BioAssay (EPA / NIEHS) can be followed below.

Values joined by “and” are separate entries in the source; they are usually repeats but may differ in a detail not shown here. Equal values may be shown once. Inconclusive results are not listed. Where a structure was tested more than once in an assay, its records may differ in their call. Active and inactive are the calls of the source. The calls were made as follows, unless noted: active = hit-call score of the fitted dose curve at least 0.9, where 1 is the maximum; inconclusive = response in the unintended direction; inactive = score below 0.9.

The target in assay [1] is Bile acid receptor (Homo sapiens) (UniProt Q96RI1). Put plainly: OT_FXR_FXRSRC1_0480: Odyssey Thera (OT) 8-hour HEK293T Protein-Complementation Assay for Farnesoid X receptor/SRC-1 Co-activator (AID 2283383). The essentials: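 HEK293T cells expressing FXR and SRC-1 fused to reporter fragments were dosed with compound for 8 h; fluorescence from the reconstituted reporter marked co-activator recruitment. Gain of signal was fitted against the DMSO baseline.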

Assay [2] has the same target. The assay is described as follows: OT_FXR_FXRSRC1_1440: Odyssey Thera (OT) 24-hour HEK293T Protein-Complementation Assay for Farnesoid X receptor/SRC-1 Co-activator (AID 2283384). The essentials: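 HEK293T cells were dosed with compound and read 24 h later by fluorescence intensity from protein-fragment complementation reporting FXR/SRC-1 co-activator interaction. Gain of signal was fitted relative to DMSO negative control as baseline.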

In assay [3] the target is Retinoic acid receptor RXR-alpha (Homo sapiens) (UniProt P19793). Put plainly: OT_NURR1_NURR1RXRa_0480: Odyssey Thera (OT) 8-hour HEK293T Protein Complementation Assay for Nurr1/retinoid X receptor (RXR) (AID 2283385). The essentials: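 HEK293T cells expressing Nurr1 and RXRα fused to reporter fragments were dosed with compound for 8 hours. Complex formation was read as fluorescence intensity and analysed as gain of signal against DMSO as baseline.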

Assay [4] has the same target. The assay is described as follows: OT_NURR1_NURR1RXRa_1440: Odyssey Thera (OT) 24-hour HEK293T Protein Complementation Assay for Nurr1/retinoid X receptor (RXR) (AID 2283386). An outline of the steps: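 HEK293T cells were dosed with compound and read 24 h later by fluorescence intensity in a protein-fragment complementation format, where Nurr1–RXRα interaction reconstitutes a split reporter. Activity was fitted as gain of signal relative to DMSO baseline.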

Assay [5] has as its target Peroxisome proliferator-activated receptor gamma (Homo sapiens) (UniProt P37231). Put plainly: OT_PPARg_PPARgSRC1_0480: Odyssey Thera (OT) 8-hour Protein-Complementation Assay for Peroxisome Proliferator-activated Receptor Gamma / SRC-1 Co-activator (AID 2283387).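 Also: nuclear to cytoplasmic split Venus YFP fluorescence ratio reporting PPARg SRC-1 interaction.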 An outline of the steps:
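HEK293T transiently transfected with PPARg and SRC-1 fused to Venus YFP fragments, compounds 8 h at 37C. Fixed, Draq5-stained cells imaged; nuclear/cytoplasmic 488 nm fluorescence ratio over at least 350 cells per image; gain fitted versus DMSO.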

Assay [6] has the same target. The assay is described as follows: OT_PPARg_PPARgSRC1_1440: Odyssey Thera (OT) 24-hour Protein-Complementation Assay for Peroxisome Proliferator-activated Receptor Gamma/ SRC-1 Co-activator (AID 2283388). An outline of the steps: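 Readout is the 488 nm N/C fluorescence ratio from fixed, Draq5-stained HEK293T cells after 24 h compound exposure. Cells carried transiently transfected PPARg and SRC-1 fused to Venus fragments, transfected 48 h before treatment.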

Assay [7] in a line: CEETOX_H295R_11DCORT: CeeTox H295R High-throughput Steroidogenesis Assay for 11-Deoxycortisol (11DCORT) (AID 2283432; active = hit-call score of the fitted dose curve at least 0.9, where 1 is the maximum; inactive = score below 0.9;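 as to AC50: 11-deoxycortisol secreted into the medium measured by LC-MS/MS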). The note with it: actives raise or lower the signal. An outline of the steps:
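H295R cells prestimulated 48 h with 10 uM forskolin, then exposed 48 h to chemical in 0.1% DMSO. 11-Deoxycortisol in medium quantified by HPLC-MS/MS after MTBE extraction; bidirectional fit versus DMSO. MTT viability read in same wells.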

The nature of assay [8]: CEETOX_H295R_OHPREG: CeeTox H295R High-throughput Steroidogenesis Assay for OH-Pregnenolone (OHPREG) (AID 2283434; active = hit-call score of the fitted dose curve at least 0.9, where 1 is the maximum; inactive = score below 0.9). The note with it: actives raise or lower the signal. An outline of the steps:
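Human adrenal H295R cells were prestimulated 48 h with 10 uM forskolin, then exposed 48 h to chemical in 0.1% DMSO. Medium 17alpha-hydroxypregnenolone was quantified by HPLC-MS/MS after MTBE extraction; bidirectional fitting versus DMSO baseline.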

Assay [9] can be described thus: CEETOX_H295R_OHPROG: CeeTox H295R High-throughput Steroidogenesis Assay for OH-Progesterone (OHPROG) (AID 2283435; active = hit-call score of the fitted dose curve at least 0.9, where 1 is the maximum; inactive = score below 0.9). The note with it: actives raise or lower the signal. An outline of the steps:
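H295R human adrenal cells were prestimulated 48 h with 10 uM forskolin, then exposed 48 h to test chemical (0.1% DMSO final). 17alpha-hydroxyprogesterone in medium was measured by HPLC-MS/MS after MTBE extraction; bidirectional fitting vs DMSO.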

A short description of assay [10]: CEETOX_H295R_ANDR: CeeTox H295R High-throughput Steroidogenesis Assay for Androstenedione (ANDR) (AID 2283436; active = hit-call score of the fitted dose curve at least 0.9, where 1 is the maximum; inactive = score below 0.9). The note with it: actives raise or lower the signal. The essentials: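 H295R human adrenal cells (passages ≤10) were exposed to test chemicals for 48 h; androstenedione in medium was MTBE-extracted and quantified by HPLC-MS/MS against a 7-point standard curve. Bidirectional fitting used DMSO as baseline.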

Chain of Retinoic acid receptor RXR-alpha (Homo sapiens) (P19793 whole entry, looked up, the tested form may be a part): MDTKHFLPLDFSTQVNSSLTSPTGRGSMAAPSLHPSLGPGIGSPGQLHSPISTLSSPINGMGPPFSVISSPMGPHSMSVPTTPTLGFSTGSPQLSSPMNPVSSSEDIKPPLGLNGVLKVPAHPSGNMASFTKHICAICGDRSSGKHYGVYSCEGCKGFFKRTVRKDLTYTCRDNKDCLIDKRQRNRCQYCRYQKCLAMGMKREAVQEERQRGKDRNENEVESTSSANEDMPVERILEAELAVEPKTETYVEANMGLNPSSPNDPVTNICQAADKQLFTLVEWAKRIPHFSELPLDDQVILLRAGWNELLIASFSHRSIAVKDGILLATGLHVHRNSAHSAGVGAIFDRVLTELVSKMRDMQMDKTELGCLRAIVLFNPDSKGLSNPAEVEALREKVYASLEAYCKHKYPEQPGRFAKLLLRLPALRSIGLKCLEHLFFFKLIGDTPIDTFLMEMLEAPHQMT
Chain of Bile acid receptor (Homo sapiens) (Q96RI1 whole entry, looked up, the tested form may be a part): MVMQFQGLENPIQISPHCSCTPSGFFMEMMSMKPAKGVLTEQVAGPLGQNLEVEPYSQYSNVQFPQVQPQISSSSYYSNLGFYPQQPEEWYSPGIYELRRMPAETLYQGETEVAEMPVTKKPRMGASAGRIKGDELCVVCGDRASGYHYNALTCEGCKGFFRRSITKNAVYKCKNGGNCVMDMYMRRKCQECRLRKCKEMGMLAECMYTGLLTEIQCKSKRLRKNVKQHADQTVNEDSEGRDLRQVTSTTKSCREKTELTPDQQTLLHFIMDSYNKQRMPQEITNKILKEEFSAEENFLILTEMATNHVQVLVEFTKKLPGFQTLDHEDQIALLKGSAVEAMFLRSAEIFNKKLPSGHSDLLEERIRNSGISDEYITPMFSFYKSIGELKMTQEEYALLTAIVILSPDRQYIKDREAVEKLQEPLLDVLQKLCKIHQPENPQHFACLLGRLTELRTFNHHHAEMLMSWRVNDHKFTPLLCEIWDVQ
Chain of Peroxisome proliferator-activated receptor gamma (Homo sapiens) (P37231 whole entry, looked up, the tested form may be a part): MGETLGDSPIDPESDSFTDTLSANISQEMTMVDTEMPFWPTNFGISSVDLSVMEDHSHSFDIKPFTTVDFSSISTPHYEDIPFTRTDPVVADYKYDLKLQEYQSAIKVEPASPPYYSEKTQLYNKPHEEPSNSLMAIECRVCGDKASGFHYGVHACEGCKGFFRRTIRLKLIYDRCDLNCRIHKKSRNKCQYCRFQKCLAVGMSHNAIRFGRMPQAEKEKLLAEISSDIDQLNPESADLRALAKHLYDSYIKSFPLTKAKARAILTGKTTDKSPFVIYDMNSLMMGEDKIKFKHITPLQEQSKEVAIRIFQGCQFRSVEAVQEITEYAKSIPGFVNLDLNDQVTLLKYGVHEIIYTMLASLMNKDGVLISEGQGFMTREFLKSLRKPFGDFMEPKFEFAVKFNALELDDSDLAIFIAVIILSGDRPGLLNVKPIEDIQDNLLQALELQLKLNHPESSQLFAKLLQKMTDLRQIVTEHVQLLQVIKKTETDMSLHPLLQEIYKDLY

On to `CN(C)C(=O)Nc1ccc(Cl)cc1`, for which the outcome in assay [1], in [3], in assay [4], in [5] and in assay [6] was inactive. The AC50 in assay [2] was 66.9 µM (active).

In the case of `ClCCOCCCl`, the compound was called inactive in [1], in assay [2], in assay [3], in [5] and in assay [6].

Regarding `CCCCCCCCOC(=O)c1ccc(C(=O)OCCCCCCCC)c(C(=O)OCCCCCCCC)c1`, the call in assay [1], in [2], in assay [5] and in assay [6] was inactive.

As for `Clc1ccccc1Cl`, the compound was called inactive in assay [1], in assay [2], in assay [5] and in [6].

In the case of `CCC[CH2][Sn]([Cl])([CH2]CCC)[CH2]CCC`, the result in assay [1] and in assay [3] was inactive. In addition, in [2], the concentration at half-maximal activity (AC50) is 82 µM (active).

As for `OCCCl`, the call in assay [1], in assay [3], in assay [5] and in [6] was inactive.

Take `CN(C)c1ccc(C(=O)c2ccc(N(C)C)cc2)cc1`: the AC50 is 49 µM (active) in assay [1], 0.699 µM (active) in [2] and 60.1 µM (active) in assay [3]. Further, the result in assay [3], in assay [4], in assay [5] and in assay [6] was inactive.

For the compound `CC(C)(O)c1cnn2c(-c3ccc(F)c(-c4c(F)cccc4C#N)c3)cnc2n1`, the AC50 in assay [1] is 35.7 µM (active); in [2] it was 64.9 µM (active); in [3] it was 84.7 µM (active) and 91.1 µM (active); in [4] it was 86.8 µM (active) and 75.3 µM (active); in assay [5], 92.9 µM (active) and 93.2 µM (active); in assay [6], 92.9 µM (active) and 79.4 µM (active). The AC50 in assay [9] is 0.408 µM (active). Also, the result in assay [7], in [8] and in [10] was inactive.

In the case of `CN(C)[C@@H]1C(=O)C(C(N)=O)=C(O)[C@@]2(O)C(=O)C3=C(O)c4c(O)cccc4[C@@](C)(O)[C@H]3C[C@@H]12`, the compound was classed as inactive in assay [1], in assay [2], in assay [3], in assay [5] and in assay [6].

On to `Nc1ccc(N=Nc2ccccc2)cc1`, for which the outcome in assay [1], in assay [3], in assay [5] and in assay [6] was inactive. Further, the half-maximal activity concentration (AC50) in [2] was 12.2 µM (active); in assay [7], 36.7 µM (active); in [8], 50 µM (active); in assay [9], 12.6 µM (active).

For the compound `Cc1cccc(N)c1N`, the AC50 in assay [1] is 42.8 µM (active); in assay [2], 49.3 µM (active); in assay [3], 33.9 µM (active); in assay [5], 31.9 µM (active) and 66.9 µM (active); in assay [8] it was 27 µM (active); in [9], 18.5 µM (active). For the same compound, the compound was classed as inactive in [3], in assay [6] and in assay [7].

For `CCOC(=O)[C@]1(c2ccccc2)Oc2ccccc2[C@@H]1N`, the compound was called inactive in assay [1], in [2], in assay [5] and in assay [6]. In addition, the figures for the AC50 in [7], in assay [8] and in assay [9] were 2.19 µM (active), 1.4 µM (active) and 3.16 µM (active), respectively.

For the compound `Nc1ccc(Cc2ccc(N)cc2)cc1`, the call in assay [1], in [2], in assay [3], in [5] and in assay [6] was inactive. The concentration at half-maximal activity (AC50) in assay [7] is 40.3 µM (active); in assay [8], 4.31 µM (active); in assay [9] it was 4.68 µM (active).

As for `CCNS(=O)(=O)C(F)(F)C(F)(F)C(F)(F)C(F)(F)C(F)(F)C(F)(F)C(F)(F)C(F)(F)F`, the compound was called inactive in assay [1], in assay [3], in assay [5] and in assay [6].

As for `CC(C)N(Cc1ccccc1)C(=O)C(C)(C)C`, the result in [1], in assay [2], in assay [3], in [5], in assay [6] and in assay [8] was inactive. Besides, the compound was called inactive in assay [9] and in assay [10].

Consider `COP(=S)(OC)SCN1C(=O)c2ccccc2C1=O`, for which the outcome in assay [1], in assay [2], in [3], in assay [5], in assay [6] and in assay [7] was inactive. The compound was called inactive in assay [8] and in assay [9].

Consider `Clc1ccc(C(c2ccc(Cl)cc2)C(Cl)(Cl)Cl)cc1`, for which the AC50 in assay [1] is 11.2 µM (active); in assay [3] it was 70.1 µM (active). For the same compound, the outcome in [2], in [5] and in assay [6] was inactive.

Turning to `O=P(OCCCl)(OCCCl)OCCCl`, the compound was classed as inactive in [1], in [2], in [3], in assay [4], in assay [5] and in assay [6]. Moreover, the result in assay [7], in assay [8] and in [9] was inactive.

Take `Nc1ccc(Cl)cc1N`: the AC50 was 35.3 µM (active) in assay [1]; 33.8 µM (active) in assay [2]; 39.2 µM (active) in assay [3]; 31.3 µM (active) in assay [4]; 45.3 µM (active) in assay [5]; 1.41 µM (active) in [8]. The call in [3], in assay [4], in assay [5], in assay [6], in [7] and in [9] was inactive. Moreover, the compound was classed as inactive in assay [10].

`Cc1cc(N=Nc2ccccc2C)ccc1N`: the compound was classed as inactive in assay [1], in assay [3], in assay [4], in [5], in assay [6] and in [7]. The compound was classed as inactive in assay [8] and in [10]. For the same compound, the AC50 in [9] is 1.79 µM (active).

On to `CC(C)COC(=O)c1ccccc1C(=O)OCC(C)C`, for which the half-maximal activity concentration (AC50) in assay [1] was 17.7 µM (active). Further, the compound was classed as inactive in assay [2], in assay [3], in assay [5] and in [6].

For `CC(C)(OOC(C)(C)c1ccccc1)c1ccccc1`, the AC50 in [1] was 58.3 µM (active); in [2] it was 65.1 µM (active); in assay [3], 77.4 µM (active) and 93.2 µM (active); in assay [4] it was 78.3 µM (active) and 78.5 µM (active). For the same compound, the outcome in assay [5] and in assay [6] was inactive.

On to `CCN(CC)N=O`, for which the outcome in assay [1], in [2], in assay [3], in [4], in assay [5] and in assay [6] was inactive.

`CCC(C)c1ccc(O)cc1` (stereo unspecified): the result in [1], in assay [2], in assay [3], in assay [4], in [7] and in [8] was inactive. Moreover, the half-maximal activity concentration (AC50) in assay [9] was 22.5 µM (active).

As for `C[C@]12C=CC3=C4CCC(=O)C=C4CC[C@H]3[C@@H]1CC[C@@H]2O`, the concentration at half-maximal activity (AC50) in assay [1] was 12.7 µM (active) and 14.2 µM (active) and 12.3 µM (active); in assay [2], 21.3 µM (active) and 21.2 µM (active) and 19.5 µM (active); in [3] it was 14.3 µM (active); in [8], 13.2 µM (active); in assay [10] it was 90.1 µM (active). Also, the compound was classed as inactive in [1], in assay [2], in [3], in [5] and in assay [6].

Take `c1ccc(NNc2ccccc2)cc1`: the outcome in assay [1], in [2], in assay [3], in assay [7] and in [8] was inactive. Besides, in assay [9], the concentration at half-maximal activity (AC50) was 48.6 µM (active).
